In PubChem BioAssay (NCATS):
Inconclusive results are not listed. The source made the active and inactive calls. Calls follow the shape of the dose curve; as a rule, active = well fitted curve in the direction sought with a large enough effect; inconclusive = small, poorly fitted or top-dose-only effect, or another doubt; inactive = no such curve, though single readings can be large; an effect the other way counts as inactive or inconclusive.

Tests used:
[1] = test system: CRL-7250; assay: Cytotoxic Profiling of Annotated Libraries Using Quantitative High-Throughput Screening (AID 1296008); details: Five cell lines viability, CellTiter-Glo ATP luminescence, 48-72 h; max response: hits give low values; also: nearly all actives have a fitted effect of over 60% in size; as to max response: % is scaled to controls: 0 for no effect and ±100 for the full control effect
Method in brief: (§1)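 Compounds were pin-transferred onto cells and incubated 48 or 72 hr at 37 degree Celsius, 95% humidity. CellTiter-Glo was added, plates sat 10 min at room temperature, then ATP-coupled luminescence was imaged as the viability read-out.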

[2] = test system: HEK293; assay: as above; details: Five cell lines viability, CellTiter-Glo ATP luminescence, 48-72 h; max response: hits give low values
Method in brief: as §1

[3] = test system: HaCat; assay: as above; details: Five cell lines viability, CellTiter-Glo ATP luminescence, 48-72 h; max response: hits give low values
Method in brief: as §1

[4] = test system: KB-3-1; assay: as above; details: Five cell lines viability, CellTiter-Glo ATP luminescence, 48-72 h; max response: hits give low values
Method in brief: as §1

[5] = test system: NIH3T3; assay: as above; details: Five cell lines viability, CellTiter-Glo ATP luminescence, 48-72 h; max response: hits give low values
Method in brief: as §1

[6] = test system: NIH3T3; assay: qHTS assay to identify novel small-molecules to repurpose for Merkel cell carcinoma treatment (AID 1296009); details: MCC and control cell lines, CellTiter-Glo viability, 72 h; at 44.8 µM (top of the series) unless noted; also: nearly all actives have a fitted effect of over 60% in size
Method in brief: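 Viability readout: ATP luminescence (CellTiter-Glo) after 72 hr drug exposure at 37 degree celsius. Dose-response format was 8 points for NPC and 11 points for MIPE; data normalized to in-plate controls.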

[7] = test system: C33A; assay: Primary qHTS to identify gynecologic anti-cancer compounds using libraries of approved drugs and bioactive compounds (AID 1345084); details: Gynecologic cancer cell panel viability, ATPlite luminescence, 48 h; series mostly up to 57.5 µM; also: % is scaled to controls: 0 for no effect and ±100 for the full control effect; nearly all actives have a fitted effect of over 55% in size
Method in brief: (§2)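 48 h compound exposure at 37 C, 5% CO2; five-point qHTS. ATPlite luminescence readout of cell ATP.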

[8] = test system: CAOV3; assay: as above; details: Gynecologic cancer cell panel viability, ATPlite luminescence, 48 h; series mostly up to 57.5 µM
Method in brief: as §2

[9] = test system: CASKI; assay: as above; details: Gynecologic cancer cell panel viability, ATPlite luminescence, 48 h; series mostly up to 57.5 µM
Method in brief: as §2

[10] = test system: Es-2; assay: as above; details: Gynecologic cancer cell panel viability, ATPlite luminescence, 48 h; series mostly up to 57.5 µM
Method in brief: as §2

[11] = test system: HeLa; assay: as above; details: Gynecologic cancer cell panel viability, ATPlite luminescence, 48 h; series mostly up to 57.5 µM
Method in brief: as §2

[12] = test system: Hek293T; assay: as above; details: Gynecologic cancer cell panel viability, ATPlite luminescence, 48 h, control line for the selectivity index; series mostly up to 57.5 µM
Method in brief: as §2

[13] = test system: JEG-3; assay: as above; details: Gynecologic cancer cell panel viability, ATPlite luminescence, 48 h; series mostly up to 57.5 µM
Method in brief: as §2

[14] = test system: OV90; assay: as above; details: Gynecologic cancer cell panel viability, ATPlite luminescence, 48 h; series mostly up to 57.5 µM
Method in brief: as §2

[15] = test system: PA-1; assay: as above; details: Gynecologic cancer cell panel viability, ATPlite luminescence, 48 h; series mostly up to 57.5 µM
Method in brief: as §2

C[C@H]1/C=C/C=C/C=C/C=C/C=C/[C@@H](O)[C@H](C(=O)O)[C@H](O)C[C@H](O)CCC[C@H](O)C[C@H](O)C[C@H](O)[C@@H](C)C(=O)O[C@@H]1C
inactive: outcome [1] | max response [2] 1.51% | max response [3] 2.29% | max response [4] 7.54% | outcome [5] | outcome [6] inactive [at 17.4 µM] | Potency [7] | Potency [8] | outcome [9] | Potency [10] | Potency [11] | Potency [12] | Potency [13] | Potency [14] | Potency [15]

CC1=CCC[C@@H]2[C@](CCc3ccoc3)(C(=O)O)[C@H](C)CC[C@@]12C
inactive: max response [1] -2.77% | max response [2] -3.43% | max response [3] -10.6% | max response [4] 8.82% | outcome [5] | outcome [6] | Potency [7] | Potency [8] | outcome [9] | Potency [10] | Potency [11] | Potency [12] | Potency [13] | Potency [14] | Potency [15]

COc1cn(-c2ccc(-n3cccn3)cc2F)nc(-c2ccnn2-c2ccccc2)c1=O
inactive: max response [1] 1.34% | max response [2] -9.47% | max response [3] -2.34% | max response [4] 7.34% | outcome [5] | outcome [6] | Potency [7] | Potency [8] | outcome [9] | Potency [10] | Potency [11] | Potency [12] | Potency [13] | Potency [14] | Potency [15]

C=C1C[C@@]2(O)O[C@@]3(C[C@H]2C(C)C)[C@@H](C)CC[C@@H]13
inactive: outcome [1] | max response [2] -11.6% | max response [3] -13.2% | max response [4] 9.57% | outcome [5] | outcome [6] | Potency [7] | Potency [8] | outcome [9] | Potency [10] | Potency [11] | Potency [12] | Potency [13] | Potency [14] | Potency [15]

CC(CCO)CCC1C2(C)CCCC(C)(C)C2CC[C@@]1(C)O (stereo not given in full)
inactive: outcome [1] | max response [2] -13.3% | max response [3] -19.9% | max response [4] 7.08% | outcome [5] | outcome [6] | Potency [7] | Potency [8] | outcome [9] | Potency [10] | Potency [11] | Potency [12] | Potency [13] | Potency [14] | Potency [15]

COC(=O)c1ccc(OC)cc1O[C@@H]1O[C@H](CO[C@@H]2OC[C@@H](O)[C@H](O)[C@H]2O)[C@@H](O)[C@H](O)[C@H]1O
inactive: max response [1] -0.542% | max response [2] -1.51% | max response [3] -6.53% | outcome [4] | outcome [5] | outcome [6] inactive [at 17.4 µM] | Potency [7] | Potency [8] | outcome [9] | Potency [10] | Potency [11] | Potency [12] | Potency [13] | Potency [14] | Potency [15]

CC1=C[C@H](O)[C@H]2C(C)(C)CCC[C@]2(C)[C@@]1(O)CO
inactive: max response [1] -1.57% | max response [2] -4.11% | max response [3] 3.1% | outcome [4] | outcome [5] | outcome [6] | Potency [7] | Potency [8] | outcome [9] | Potency [10] | Potency [11] | Potency [12] | Potency [13] | Potency [14] | Potency [15]

C/C=C(\C)C(=O)OC[C@H]1O[C@@H](O[C@H]2[C@@H](O[C@H]3O[C@H](COC(=O)/C(C)=C/C)[C@@H](O)[C@H](O)[C@H]3O[C@@H]3O[C@H](CO)[C@@H](O)[C@H](OC(=O)/C(C)=C/C)[C@H]3O)O[C@H](COC(=O)/C(C)=C/C)[C@@H](O)[C@@H]2O)[C@H](O)[C@@H](O)[C@@H]1O
inactive: max response [1] -2.42% | max response [2] -5.26% | max response [3] 2.69% | outcome [4] | outcome [5] | outcome [6] inactive [at 9.27 µM] | activity change, negative = cytotoxicity [7] 12.3% [at 11.6 µM] | activity change, negative = cytotoxicity [8] 5.53% [at 11.6 µM] | activity change, negative = cytotoxicity [9] -1.71% [at 11.6 µM] | activity change, negative = cytotoxicity [10] 4.24% [at 11.6 µM] | activity change, negative = cytotoxicity [11] -5.55% [at 11.6 µM] | activity change, negative = cytotoxicity [12] 8.78% [at 11.6 µM] | activity change, negative = cytotoxicity [13] 2.17% [at 11.6 µM] | activity change, negative = cytotoxicity [14] -2.51% [at 11.6 µM] | activity change, negative = cytotoxicity [15] -18.4% [at 11.6 µM]

CC(=O)O[C@@]1(C)[C@@H]2CC(=C(C)C)C(=O)C[C@@]2(C)CC[C@H]1OC(=O)C1(C)OC1C (stereo not given in full)
inactive: max response [1] 1.92% | max response [2] -20.6% | max response [3] 0.799% | max response [4] 0.573% | outcome [5] | outcome [6] | Potency [7] | Potency [8] | outcome [9] | Potency [10] | Potency [11] | Potency [12] | Potency [13] | Potency [14] | Potency [15]

COC(=O)C1=CO[C@@H](O[C@@H]2O[C@H](CO)[C@@H](O)[C@H](O)[C@H]2O)[C@@H]2[C@@H](C)[C@@H](OC(=O)/C=C/c3ccccc3)[C@@H](O)[C@H]12
inactive: max response [1] -5.94% | max response [2] -9.01% | max response [3] -9.9% | outcome [4] | outcome [5] | outcome [6] inactive [at 17.4 µM] | Potency [7] | Potency [8] | outcome [9] | Potency [10] | Potency [11] | Potency [12] | Potency [13] | Potency [14] | Potency [15]

C=C1C(OC(C)=O)CCC2(C)CC3(O)OC(=O)C(C)=C3CC12 (stereo not given)
inactive: outcome [1] | max response [2] -4.29% | max response [3] -1.9% | outcome [4] | outcome [5] | outcome [6] | Potency [7] | Potency [8] | outcome [9] | Potency [10] | Potency [11] | Potency [12] | Potency [13] | Potency [14] | Potency [15]
